Assay outcomes from PubChem.
CYP2C19 act: human CYP2C19 activators, primary screen, biochemical, luminescence | Cytochrome P450 2C19 (Homo sapiens), P33261 | recombinant CYP2C19, luciferin-H EGE luminescence; hits give high values; 0 = fully inhibited enzyme, 1 = untreated enzyme | activation factor at 5 µM | 96,000 tested, under 10 active;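 active = activation factor of at least 2 at 5 µM in the primary screen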;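 also: 0 = wells with 2.5 mM tranylcypromine and 1 = vehicle-only wells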
Target sequence (P33261 whole entry, looked up): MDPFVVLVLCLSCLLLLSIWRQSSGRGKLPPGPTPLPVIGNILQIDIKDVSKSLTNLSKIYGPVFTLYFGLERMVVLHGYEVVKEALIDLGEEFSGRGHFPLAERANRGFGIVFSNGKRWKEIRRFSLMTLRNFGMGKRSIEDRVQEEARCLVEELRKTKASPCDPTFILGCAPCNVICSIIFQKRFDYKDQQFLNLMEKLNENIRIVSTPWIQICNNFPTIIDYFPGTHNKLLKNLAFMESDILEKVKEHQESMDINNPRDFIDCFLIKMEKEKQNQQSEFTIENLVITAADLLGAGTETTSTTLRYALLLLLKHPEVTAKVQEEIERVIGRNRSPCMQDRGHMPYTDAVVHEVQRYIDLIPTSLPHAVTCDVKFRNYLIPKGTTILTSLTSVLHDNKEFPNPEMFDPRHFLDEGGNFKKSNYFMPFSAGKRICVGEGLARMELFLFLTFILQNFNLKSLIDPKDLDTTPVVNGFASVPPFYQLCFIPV
CYP2C19 inhib: blockers of cytochrome P450 2C19 activity – biochemical, luminescence, ADME assay, primary screen | P33261 | CYP2C19 Supersomes, luciferin-H EGE luminescence, 30 min | inhibition, % at 5 µM | 96,000 compounds, 21% hits | AID 778, 2007;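 active = CYP2C19 inhibition above a set limit at 5 µM in the primary screen, cut at about 50% in these data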;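 also: plate controls were negative control wells for no effect and 2.5 mM tranylcypromine positive control for full effect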
D1 mod: D1 CRE-luciferase signal change, two-sided – cell-based, HEK293 D1, dopamine EC30, D1 allosteric modulator project, primary screen. D(1A) dopamine receptor (Homo sapiens), P21728. dopamine EC30 potentiation; actives deviate in either direction. B-score at 10 µM. 58,000 compounds, 5.9% hits. AID 641, 2007;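 active = luminescence count or its row- and column-corrected plate score outside the 99.7% band of the plate's sample wells, on either side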
CYP2C9 act: human CYP2C9 activators, primary screen, biochemical, luminescence. 96,000 compounds, 1.4% hits. activation factor at 5 µM. Cytochrome P450 2C9 (Homo sapiens), P11712. AID 1024, 2008. recombinant CYP2C9, luciferin-H conversion; hits give high values; factor 1 = untreated enzyme, 0 = blocked;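 active = activation factor of 2 or more for CYP2C9 at a 5 µM dose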;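 also: 0 = sulfaphenazole-blocked wells and 1 = vehicle-only wells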
DAT uptake mod: changed hDAT dopamine uptake under cocaine IC80, either direction, primary screen, cocaine antagonist project, cell-based, LLC-PK1 hDAT, [14C]-dopamine uptake, MLSMR; Sodium-dependent dopamine transporter (Homo sapiens), Q01959; LLC-PK1 hDAT cells, [14C]-dopamine uptake with cocaine IC80; actives deviate in either direction; B-score at 10 µM; 110,000 compounds, 1.3% hits;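 active = Z score or B-score, a plate-position-corrected score, falls beyond the plate's 99.7% confidence bounds, in either direction; inactive = both scores lie inside the 99.7% bounds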;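 also: scored against the spread of the other compound wells on the same plate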
CYP2C9 inhib: blockers of cytochrome P450 2C9 activity – biochemical, luminescence, ADME assay, primary screen. P11712. inhibition, % at 5 µM. 96,000 compounds, 20% hits. AID 777, 2007. CYP2C9 Supersomes, luciferin-H conversion;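 active = blocking of liver enzyme CYP2C9 beyond about 50% at 5 µM, limit read from the data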
* marks the source's active call; other numbers are inactive results. Most compounds without a hit are left out; they make up all but 28% or so of the library.

For CCCOC(=O)c1ccc(OC(=O)c2ccco2)cc1 the results were CYP2C19 act 0.9, CYP2C19 inhib 11.8, D1 mod -0.041, CYP2C9 act 2*, DAT uptake mod 0.199 and CYP2C9 inhib -96.9.
For CCOc1ccc(NC(=O)CSc2nnc(Cc3cccn3C)n2-c2ccc(OC)cc2)cc1 the results were CYP2C19 act 1.1, CYP2C19 inhib -6.4, D1 mod -0.27, CYP2C9 act 0.9, DAT uptake mod 1.64 and CYP2C9 inhib 5.4.
`O=C(CN1C(=O)C2CC=CCC2C1=O)Nc1nc2ccccc2[nH]1` (stereo unspecified) gave CYP2C19 act 1, CYP2C19 inhib -4.7, D1 mod 0.152, CYP2C9 act 1, DAT uptake mod -0.0926 and CYP2C9 inhib 1.7.
Screening COc1ccc(C2CC(C(F)(F)F)n3ncc(C(=O)Nc4c(C)n(C)n(-c5ccccc5)c4=O)c3N2)cc1 (stereo unspecified) returned DAT uptake mod 0.314.
For COC(=O)c1cccc(N2C(=O)C3CC=CCC3C2=O)c1 (stereo unspecified) the results were DAT uptake mod -1.35.
Clc1ccc(CN=C2Nc3ccccc3CS2)cc1 was read as CYP2C19 act 0.1, CYP2C19 inhib 85.7*, CYP2C9 act 0.7, DAT uptake mod 0.356 and CYP2C9 inhib 32.6.
For O=C(Cn1cc(C(=O)c2ccco2)c2ccccc21)NCc1ccco1 the results were CYP2C19 act 0.8, CYP2C19 inhib 23.8, CYP2C9 act 0.6, DAT uptake mod -0.0538 and CYP2C9 inhib 37.3.
COc1ccc(S(=O)(=O)N(CC(=O)N/N=C/c2cccs2)c2ccc(C)cc2)cc1OC was read as CYP2C19 act 0, CYP2C19 inhib 99.2*, CYP2C9 act 0.5, DAT uptake mod -0.511 and CYP2C9 inhib 46.9.
Screening O=C(CC1(O)C(=O)N(Cc2ccccc2)c2ccccc21)c1ccncc1 (stereo unspecified) returned CYP2C19 act 0, CYP2C19 inhib 95.5*, D1 mod -0.428, CYP2C9 act 0.3, DAT uptake mod -0.918 and CYP2C9 inhib 66.5*.
For CN(C)S(=O)(=O)c1ccc(NC(=O)Cn2c(-c3ccccc3)noc2=O)cc1 the results were CYP2C19 act 0.2, CYP2C19 inhib 77.6*, CYP2C9 act 0, DAT uptake mod 1.01 and CYP2C9 inhib 95.4*.
O=C1Nc2ccccc2C12OCC(COc1ccc(Cl)cc1)O2 (stereo unspecified) was read as CYP2C19 act 0.2, CYP2C19 inhib 84.3*, D1 mod -0.674, CYP2C9 act 0.8, DAT uptake mod 1 and CYP2C9 inhib 19.8.
Screening O=C(Cn1cnnn1)Nc1ccccc1Cc1ccccc1 returned D1 mod -0.685 and DAT uptake mod -0.42.
COc1ccc(N(C)C(=O)CCS(=O)(=O)c2cccc3nonc23)c(OC)c1 was read as CYP2C19 act 0.4, CYP2C19 inhib 63.7*, D1 mod 0.906, CYP2C9 act 0.9, DAT uptake mod 0.0608 and CYP2C9 inhib 8.8.
`Clc1ccc(-n2ncc3c(NCc4cccs4)ncnc32)cc1` gave DAT uptake mod -0.813.
CCN(CC)CCN(Cc1cc2cc(C)ccc2[nH]c1=O)C(=O)Nc1ccccc1OC was read as CYP2C19 act 0.9, CYP2C19 inhib 14.8, CYP2C9 act 0.9, DAT uptake mod 0.39 and CYP2C9 inhib 8.2.
Screening Cc1c(C(=O)NCC2CCCO2)oc2ccc(S(=O)(=O)N3CCCC3)cc12 (stereo unspecified) returned CYP2C19 act 0.9, CYP2C19 inhib 12.8, CYP2C9 act 0.5, DAT uptake mod 1.04 and CYP2C9 inhib 49.3.
O=C(NCc1ccc(F)cc1)C(Cc1ccccc1)NS(=O)(=O)c1cccs1 (stereo unspecified) was read as CYP2C19 act 0.1, CYP2C19 inhib 88.8*, CYP2C9 act 0.5, DAT uptake mod -0.707 and CYP2C9 inhib 50.5*.
For Cc1ccc(-c2nc3cccnc3s2)cc1NS(=O)(=O)c1ccc2c(c1)CCCC2 the results were DAT uptake mod 1.36.
For COc1ccc2c(c1OC)C(=O)NC(C)=C(C(=O)OC(C)(C)C)C2O (stereo unspecified) the results were CYP2C19 act 0.2, CYP2C19 inhib 80.9*, D1 mod -0.632, CYP2C9 act 0.4, DAT uptake mod -0.443 and CYP2C9 inhib 55.5*.
Screening CCCCn1c(SCC(=O)OC)nc2c1c(=O)n(C)c(=O)n2C returned CYP2C19 act 1, CYP2C19 inhib -2.1, D1 mod 2.15, CYP2C9 act 1, DAT uptake mod 0.301 and CYP2C9 inhib 1.0.
For COC(=O)C1=C(C)N(Cc2ccco2)C(=O)N[C@H]1c1cccc(C(F)(F)F)c1 the results were DAT uptake mod 0.914.
COc1ccc(OC)c(N(CC(=O)Nc2cccnc2)S(=O)(=O)c2ccc(C)cc2)c1 was read as CYP2C19 act 0, CYP2C19 inhib 95.1*, CYP2C9 act 0.1, DAT uptake mod -1.12 and CYP2C9 inhib 94.0*.
Screening Cn1c(=O)c2c(nc(CN3CCN(Cc4ccccc4)CC3)n2Cc2ccccc2)n(C)c1=O returned CYP2C19 act 0.6, CYP2C19 inhib 37.9, D1 mod 0.478, CYP2C9 act 0.9, DAT uptake mod 0.341 and CYP2C9 inhib 9.2.
`Cc1cccc(OCCC(=O)OCC(=O)N2CCc3ccccc32)c1` gave CYP2C19 act 0.5, CYP2C19 inhib 52.9*, D1 mod -1.06, CYP2C9 act 1.5, DAT uptake mod -0.757 and CYP2C9 inhib -45.3.
For CC(C)COC(=O)Cn1cnc2ccc(Br)cc2c1=O the results were CYP2C19 act 0.1, CYP2C19 inhib 91.1*, D1 mod 0.0105, CYP2C9 act 0.4, DAT uptake mod 0.0107 and CYP2C9 inhib 55.5*.
Screening CC1(C)NC(=O)NC2(C)NC(=O)NC(C)(C)C12 (stereo unspecified) returned CYP2C19 act 1.1, CYP2C19 inhib -11.9, D1 mod 0.495, CYP2C9 act 1.2, DAT uptake mod 0.0136 and CYP2C9 inhib -15.6.
For c1cncc(C(c2nnnn2C2CCCC2)N2CCN(Cc3ccc4c(c3)OCO4)CC2)c1 (stereo unspecified) the results were CYP2C19 act 0.7, CYP2C19 inhib 25.1, D1 mod 0.081, CYP2C9 act 1, DAT uptake mod -1.05 and CYP2C9 inhib -1.3.
`O=C(CN1C(=O)c2cccc3cccc(c23)C1=O)N1CCCCCC1` gave CYP2C19 act 1.1, CYP2C19 inhib -9.4, CYP2C9 act 1, DAT uptake mod 0.123 and CYP2C9 inhib -3.9.
